Measured values: PubChem BioAssay AID1159580 (chemical genetic matrix, 2015)
Screen size: about 5,500 compounds; about 2,000 (36%) were called active. Roughly 18% stayed inconclusive and do not appear here. This is one part of the list. A number with no mark means an inactive call. Cut-off read from the data, not from the text of the source: active = normalized growth mostly below about 0.91 (no sharp cut-off); inconclusive = no clear call, values can overlap the other calls; inactive = mostly above about 0.92.

Assay: chemical genetic growth profiling, strain panel (AID 1159580);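 note: tested at 20 µM; growth read once vehicle control cultures reached saturation at 30 °C; 1 = growth at the plate median or of vehicle wells; lower values mean less growth of the strain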
Settings: growth OD

CC(=O)Oc1ccc(O)cc1
normalized growth (S. cerevisiae deletion strains, locus YJL187C, strain SWE1, active compounds read low): 0.978
normalized growth (S. cerevisiae deletion strains, locus YJR043C, strain POL32, active compounds read low): 0.929
normalized growth (S. cerevisiae deletion strains, locus YJR075W, strain HOC1, active compounds read low): 0.955
normalized growth (S. cerevisiae deletion strains, locus YKL009W, strain mrt4, active compounds read low): 1.02
normalized growth (S. cerevisiae deletion strains, locus YKL068W, active compounds read low): 1.01
normalized growth (S. cerevisiae deletion strains, locus YKL085W, strain MDH1 (second series), active compounds read low): 1.04
normalized growth (S. cerevisiae deletion strains, locus YKL085W, strain MDH1, active compounds read low): 1.04
normalized growth (S. cerevisiae deletion strains, locus YKL160W, strain elf1, active compounds read low): 0.995
normalized growth (S. cerevisiae deletion strains, locus YKR001C, strain vps1, active compounds read low): 0.945
normalized growth (S. cerevisiae deletion strains, locus YKR026C, strain gcn3, active compounds read low): 0.979
normalized growth (S. cerevisiae deletion strains, locus YKR091W, strain srl3, active compounds read low): 0.985
normalized growth (S. cerevisiae deletion strains, locus YLL001W, strain dnm1, active compounds read low): 0.994
normalized growth (S. cerevisiae deletion strains, locus YLL026W, active compounds read low): 0.987
normalized growth (S. cerevisiae deletion strains, locus YLL041C, strain sdh2, active compounds read low): 0.99
normalized growth (S. cerevisiae deletion strains, locus YLR027C, strain aat2, active compounds read low): 0.993
normalized growth (S. cerevisiae deletion strains, locus YLR039C, strain RIC1, active compounds read low): 1.05
normalized growth (S. cerevisiae deletion strains, locus YLR058C, strain SHM2, active compounds read low): 0.991
normalized growth (S. cerevisiae deletion strains, locus YLR102C, strain apc9, active compounds read low): 1.02
normalized growth (S. cerevisiae deletion strains, locus YLR221C, strain rsa3, active compounds read low): 0.959
normalized growth (S. cerevisiae deletion strains, locus YLR258W, strain gsy2, active compounds read low): 0.989
normalized growth (S. cerevisiae deletion strains, locus YLR262C, strain YPT6 (second series), active compounds read low): 0.996
normalized growth (S. cerevisiae deletion strains, locus YLR262C, strain YPT6, active compounds read low): 0.926
normalized growth (S. cerevisiae deletion strains, locus YLR268W, strain sec22, active compounds read low): 0.977
normalized growth (S. cerevisiae deletion strains, locus YLR320W, strain mms22, active compounds read low): 0.923
normalized growth (S. cerevisiae deletion strains, locus YLR330W, strain CHS5, active compounds read low): 0.914 (active)
normalized growth (S. cerevisiae deletion strains, locus YLR342W, strain FKS1 (second series), active compounds read low): 0.819
normalized growth (S. cerevisiae deletion strains, locus YLR342W, strain FKS1, active compounds read low): 0.979
normalized growth (S. cerevisiae deletion strains, locus YLR357W, strain rsc2, active compounds read low): 0.988
normalized growth (S. cerevisiae deletion strains, locus YLR370C, strain arc18, active compounds read low): 1
normalized growth (S. cerevisiae deletion strains, locus YLR371W, strain rom2, active compounds read low): 1.02
normalized growth (S. cerevisiae deletion strains, locus YLR384C, strain iki3, active compounds read low): 0.997
normalized growth (S. cerevisiae deletion strains, locus YLR418C, strain cdc73, active compounds read low): 0.934
normalized growth (S. cerevisiae deletion strains, locus YML016C, strain PPZ1, active compounds read low): 1.01
normalized growth (S. cerevisiae deletion strains, locus YML032C, strain rad52, active compounds read low): 0.967
normalized growth (S. cerevisiae deletion strains, locus YML120C, strain ndi1, active compounds read low): 1.02
normalized growth (S. cerevisiae deletion strains, locus YML124C, strain tub3, active compounds read low): 1.03
normalized growth (S. cerevisiae deletion strains, locus YMR058W, strain fet3, active compounds read low): 0.979
normalized growth (S. cerevisiae deletion strains, locus YMR078C, strain ctf18, active compounds read low): 1.03
normalized growth (S. cerevisiae deletion strains, locus YMR125W, strain sto1, active compounds read low): 0.977
normalized growth (S. cerevisiae deletion strains, locus YMR129W, active compounds read low): 0.99
normalized growth (S. cerevisiae deletion strains, locus YMR205C, strain PFK2, active compounds read low): 1
normalized growth (S. cerevisiae deletion strains, locus YMR223W, strain ubp8, active compounds read low): 1
normalized growth (S. cerevisiae deletion strains, locus YMR231W, strain pep5, active compounds read low): 0.962
normalized growth (S. cerevisiae deletion strains, locus YMR263W, strain SAP30, active compounds read low): 0.991
normalized growth (S. cerevisiae deletion strains, locus YMR307W, strain GAS1, active compounds read low): 0.791
normalized growth (S. cerevisiae deletion strains, locus YNL067W, strain RPL9B, active compounds read low): 0.966
normalized growth (S. cerevisiae deletion strains, locus YNL071W, strain lat1, active compounds read low): 0.961
normalized growth (S. cerevisiae deletion strains, locus YNL128W, strain TEP1, active compounds read low): 1.01
normalized growth (S. cerevisiae deletion strains, locus YNL153C, strain GIM3, active compounds read low): 0.956
normalized growth (S. cerevisiae deletion strains, locus YNL209W, strain ssb2, active compounds read low): 0.988
normalized growth (S. cerevisiae deletion strains, locus YNL233W, strain BNI4, active compounds read low): 0.94
normalized growth (S. cerevisiae deletion strains, locus YNL248C, strain rpa49, active compounds read low): 0.956
normalized growth (S. cerevisiae deletion strains, locus YNL250W, strain rad50, active compounds read low): 1.04
normalized growth (S. cerevisiae deletion strains, locus YNL271C, strain bni1, active compounds read low): 1.04
normalized growth (S. cerevisiae deletion strains, locus YNL298W, strain CLA4, active compounds read low): 1.03
normalized growth (S. cerevisiae deletion strains, locus YNL307C, strain MCK1, active compounds read low): 0.96
normalized growth (S. cerevisiae deletion strains, locus YNL322C, strain KRE1 (second series), active compounds read low): 0.993
normalized growth (S. cerevisiae deletion strains, locus YNL322C, strain KRE1, active compounds read low): 0.996
normalized growth (S. cerevisiae deletion strains, locus YNR049C, strain mso1, active compounds read low): 0.989
normalized growth (S. cerevisiae deletion strains, locus YNR052C, strain pop2, active compounds read low): 1.02
normalized growth (S. cerevisiae deletion strains, locus YOL012C, strain htz1): 0.741
normalized growth (S. cerevisiae deletion strains, locus YOL147C, strain pex11, active compounds read low): 1.03
normalized growth (S. cerevisiae deletion strains, locus YOR001W, strain rrp6, active compounds read low): 0.992
normalized growth (S. cerevisiae deletion strains, locus YOR061W, strain CKA2, active compounds read low): 1.01
normalized growth (S. cerevisiae deletion strains, locus YOR069W, strain VPS5, active compounds read low): 1.01
normalized growth (S. cerevisiae deletion strains, locus YOR070C, strain gyp1, active compounds read low): 0.975
normalized growth (S. cerevisiae deletion strains, locus YOR080W, strain dia2, active compounds read low): 0.998
normalized growth (S. cerevisiae deletion strains, locus YOR083W, strain WHI5, active compounds read low): 0.974
normalized growth (S. cerevisiae deletion strains, locus YOR106W, strain vam3, active compounds read low): 0.995
normalized growth (S. cerevisiae deletion strains, locus YOR136W, strain idh2, active compounds read low): 1.01
normalized growth (S. cerevisiae deletion strains, locus YOR144C, strain elg1, active compounds read low): 1.03
normalized growth (S. cerevisiae deletion strains, locus YOR184W, strain ser1, active compounds read low): 0.984
normalized growth (S. cerevisiae deletion strains, locus YOR265W, strain rbl2, active compounds read low): 1.01
normalized growth (S. cerevisiae deletion strains, locus YOR270C, strain vph1, active compounds read low): 0.986
normalized growth (S. cerevisiae deletion strains, locus YOR290C, strain snf2, active compounds read low): 0.995
normalized growth (S. cerevisiae deletion strains, locus YOR316C, strain cot1, active compounds read low): 1.04
normalized growth (S. cerevisiae deletion strains, locus YPL051W, strain arl3, active compounds read low): 0.962
normalized growth (S. cerevisiae deletion strains, locus YPL078C, strain atp4, active compounds read low): 1.02
normalized growth (S. cerevisiae deletion strains, locus YPL106C, strain sse1, active compounds read low): 0.991
normalized growth (S. cerevisiae deletion strains, locus YPL240C, strain hsp82, active compounds read low): 0.999
normalized growth (S. cerevisiae deletion strains, locus YPL241C, strain CIN2, active compounds read low): 1.02
normalized growth (S. cerevisiae deletion strains, locus YPR119W, strain clb2, active compounds read low): 1.01
normalized growth (S. cerevisiae deletion strains, locus YPR141C, strain kar3, active compounds read low): 1.03
normalized growth (S. cerevisiae deletion strains, locus YPR163C, strain tif3, active compounds read low): 0.974
normalized growth (S. cerevisiae deletion strains, locus YPR167C, strain met16, active compounds read low): 1.03
normalized growth (S. cerevisiae deletion strains, strain wtn01, active compounds read low): 0.995
normalized growth (S. cerevisiae strains, strain wild type, active compounds read low): 0.925
